# From the supplement of paper PMC12669032
# Values without a mark were called inactive.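 How the source made its calls: active = AUC reduced over 20% with Padj below 0.05 in at least 2 of 3 replicates; inactive = otherwise.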
# Tests used:
# Assay in all cases: growth AUC relative to DMSO control (median of replicates) (fraction); higher = more growth (less inhibition), active = hit call of the paper
# Details in all cases: 20 µM; 24 h
# Akkermansia muciniphila = test system: Akkermansia muciniphila
# Summary of the method: (§1)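 For each compound at 20 µM (1% DMSO), gut bacterial monocultures seeded at OD600 0.05 grew anaerobically in mGAM at 37 °C in round-bottom 96-well plates. Hourly OD600 readings over 24 h gave growth curves whose minimum OD was set to 0. Area under these curves was normalised to the plate median of solvent-only wells, or to row and column medians on the industrial chemical plate. Values are medians of three biological replicates grown on separate days.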
# Bacteroides caccae = test system: Bacteroides caccae
# Summary of the method: as §1
# Bacteroides clarus = test system: Bacteroides clarus
# Summary of the method: as §1
# Bacteroides dorei = test system: Bacteroides dorei
# Summary of the method: as §1
# Bacteroides stercoris = test system: Bacteroides stercoris
# Summary of the method: as §1
# [1] = test system: Bacteroides thetaiotaomicron
# Summary of the method: as §1
# Bacteroides uniformis = test system: Bacteroides uniformis
# Summary of the method: as §1
# [2] = test system: Bifidobacterium longum subsp. longum
# Summary of the method: as §1
# Clostridium difficile = test system: Clostridium difficile
# Summary of the method: as §1
# Collinsella aerofaciens = test system: Collinsella aerofaciens
# Summary of the method: as §1
Structure (SMILES),growth AUC (Akkermansia muciniphila),growth AUC (Bacteroides caccae),growth AUC (Bacteroides clarus),growth AUC (Bacteroides dorei),growth AUC (Bacteroides stercoris),growth AUC [1],growth AUC (Bacteroides uniformis),growth AUC [2],growth AUC (Clostridium difficile),growth AUC (Collinsella aerofaciens)
CCCOP(=S)(OCCC)SCC(=O)N1CCCCC1C (stereo not given),0.978,0.956,0.953,0.968,0.892,0.873,0.9,1.06,1.02,1.06
CC(C)N1C(=O)N(c2ccccc2)CSC1=NC(C)(C)C,0.893,0.957,0.902,0.946,0.977,0.927,0.981,0.99,1.02,0.971
CC(C)(C)N(NC(=O)c1ccc(Cl)cc1)C(=O)c1ccccc1,0.852,0.973,0.986,0.983,1.02,0.939,1.01,1.04,1.11,1.02
COCCN(C(=O)CCl)c1c(C)cccc1C,0.91,0.969,0.967,1.02,0.967,0.989,0.973,0.851,1,1.02
CCOP(=O)(SC(C)CC)SC(C)CC (stereo not given),0.94,1.01,0.962,1.02,0.949,0.993,0.981,0.97,0.982,0.933
CCOP(=O)(Sc1ccccc1)Sc1ccccc1,1.16,0.985,0.895,0.927,0.795,0.932,0.881,1.02,0.984,1.03
COP(=S)(OC)SC(CC(=O)O)C(=O)O (stereo not given),0.974,1.01,0.963,0.986,1.06,0.991,0.99,1.01,1,1.05
O=C(Cc1ccccc1)N/C(=N\OCC1CC1)c1c(C(F)(F)F)ccc(F)c1F,1.23,0.936,0.965,0.945,0.852,0.959,0.912,0.975,0.957,0.915
C[N+]1(C)CCCCC1.[Cl-],0.993,1.02,1.03,1.02,1.02,1.03,1.05,1.01,1.01,1.02
C=CCN=C=S,0.98,0.968,0.993,1.01,0.977,1.02,1.02,0.999,1.01,1.02
CCCCOCN(C(=O)CCl)c1c(CC)cccc1CC,1.07,0.909,0.955,0.944,1.25,0.923,0.954,0.996,0.979,0.928
O=C(O)C(F)(F)C(F)(F)C(F)(F)C(F)(F)C(F)(F)C(F)(F)F,0.965,1.03,1,1.01,1,1,1.02,1.04,1,1.02
C#CC(C)(C)NC(=O)c1cc(Cl)cc(Cl)c1,1.06,0.964,0.949,0.956,0.88,0.932,0.96,0.987,0.948,0.936
COP(=O)(OC)OC1=C(Cl)C2C=CCC12 (stereo not given),1.03,0.928,0.995,1,1.42,1.02,1.02,1.01,1,0.964
O=C(NC(=O)c1c(F)cccc1F)Nc1ccc(Cl)cc1,1.14,1.01,0.996,0.998,0.974,0.997,1.01,0.954,1.01,0.955
COP(=O)(OC)Oc1ccc([N+](=O)[O-])cc1,1.17,0.989,1.03,1.02,1.01,0.991,1,1.07,1.04,0.948
CCS(=O)(=O)CCSP(=O)(OC)OC,0.829,1.02,0.962,1,0.979,1.01,0.986,1.01,0.975,1.01
Oc1cccc2cccnc12,0.981,0.994,1.01,0.993,1.12,0.984,0.988,1.14,0.959,0.963
CNC(=O)ON=C(CSC)C(C)(C)C,0.989,1.01,0.992,0.929,1,0.986,1.04,0.999,1,0.983
CNC1=C(c2cccc(C(F)(F)F)c2)C(=O)C(c2ccccc2)O1 (stereo not given),0.993,1.02,0.953,1.01,1.01,0.986,0.972,0.888,1.08,1.02
COP1(=S)OCc2ccccc2O1 (stereo not given),1.01,0.973,0.979,0.999,1.02,0.993,0.986,0.972,0.97,1.04
O=c1oc2ccccc2c(O)c1C(CC(O)c1ccc(-c2ccc(Br)cc2)cc1)c1ccccc1 (stereo not given),1,0.438 (active),0.279 (active),0.563 (active),0.00869 (active),0.733 (active),0.703 (active),0.747 (active),0.327 (active),0.941
CCCC1COC(Cn2cncn2)(c2ccc(Cl)cc2Cl)O1 (stereo not given),1.02,0.952,0.912,0.945,0.854,0.902,0.871,0.97,0.956,0.981
CC(C)N(Cc1ccccc1)C(=O)C(C)(C)C,1.11,0.928,0.976,0.936,0.958,0.98,0.999,1.04,0.937,0.92
O=C(O)C(F)(F)C(F)(F)C(F)(F)C(F)(F)C(F)(F)C(F)(F)C(F)(F)F,1.01,1,1,0.998,1.01,1.04,0.963,1.04,0.991,1
C#CCN1CC(=O)N(COC(=O)C2C(C=C(C)C)C2(C)C)C1=O (mixture of isomers),0.804,0.949,0.936,0.96,0.986,0.952,0.962,0.949,0.997,1.02
COP(=O)(NC(C)=O)SC (stereo not given),0.941,1.01,0.993,0.992,1.02,0.978,0.979,0.96,1.01,1.04
CCOP(=S)(OCC)Oc1cc(-c2ccccc2)on1,1.24,0.984,0.984,0.861,0.961,0.956,0.955,1.06,1.02,0.942
